# Compound activity: PubChem BioAssay, several laboratories
# An excerpt weighted towards active compounds, which were near 2.9% of everything screened.
# Beta2AR agonist: agonists of human beta-2 adrenergic receptor inducing internalization; response, % (concentration not given with the values); 340,000 tested, 0.43% active; Am2.2-beta2AR cells, FAP receptor internalization, flow cytometry;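 active = response above a set limit, near 3 SD of response in nonfluorescent compounds, cut at about 42% in these data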
# NadD inh: blocks S. aureus nicotinate mononucleotide adenylyltransferase; inhibition, % at 20 µM; 360,000 tested, 0.78% active; purified NadD enzyme, colorimetric absorbance read-out; in the data active = inhibition above about 26%
# GRK2 inh: inhibitors of human GRK2 displacing RNA aptamer; P25098; bead flow cytometry, FAM-aptamer displacement from GRK2; 330,000 tested, 0.59% active; inhibition of aptamer binding, % at 10 µM;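 active = inhibition of aptamer binding above 40%, roughly 3 SD of noise, on plates passing a quality check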;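 also: median bead fluorescence of bound FAM aptamer so fluorescent compounds give negative values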
# PP1 inh: PP1-alpha (human) inhibition in PP5 counter-screen; P62136; purified PP1alpha, OMFP fluorescence; inhibition, % at 6.7 µM; 320,000 tested, 0.9% active; AID 2235;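 active = inhibition above the mean inhibition of all tested compounds plus 3 SD, computed separately for each screening campaign, cut at about 15% in these data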
# Target sequence (P62136 whole entry, looked up): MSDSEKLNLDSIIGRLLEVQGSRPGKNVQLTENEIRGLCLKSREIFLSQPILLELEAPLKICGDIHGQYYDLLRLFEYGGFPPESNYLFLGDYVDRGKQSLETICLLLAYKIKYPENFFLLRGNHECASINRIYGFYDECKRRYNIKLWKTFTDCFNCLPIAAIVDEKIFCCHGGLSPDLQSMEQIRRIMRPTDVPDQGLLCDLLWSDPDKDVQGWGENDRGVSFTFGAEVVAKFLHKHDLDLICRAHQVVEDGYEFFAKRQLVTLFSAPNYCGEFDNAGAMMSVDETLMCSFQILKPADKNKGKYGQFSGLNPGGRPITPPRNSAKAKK
# Exocytosis inh: lytic granule exocytosis inhibition; TALL-104 LAMP-1 surface exposure, flow cytometry; cells stimulated with thapsigargin and PMA; AID 651702; inhibition, % at 10 µM; 360,000 tested, 0.66% active;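 active = inhibition above about 55%, limit read from the data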
# Granule exo CP1: lytic granule exocytosis inhibition; inhibition, % at 10 µM; 1,500 tested, 11% active; TALL-104 cells, LAMP-1 externalization, flow cytometry; stimulated with PMA plus thapsigargin; AID 651954; shares compounds with Exocytosis inh; in the data active = inhibition above about 60%;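 also: 0% = stimulated vehicle wells and 100% = unstimulated wells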
# The depositor's hits bear a star; . = no result given.
SMILES,Beta2AR agonist,NadD inh,GRK2 inh,PP1 inh,Exocytosis inh,Granule exo CP1
COc1ccc(CCCC(=O)Nc2cc(C)ccc2OC)cc1,0.9,7.7,1.0,4.1,-8.7,.
Cc1ccc(-c2cc(C(=O)Nc3cccc(S(=O)(=O)N(C)C)c3)c3ccccc3n2)o1,7.4,25.6,0.0,1.8,66.1*,-11.7
N#Cc1cccc(CN2CCCN(Cc3ccc(F)cc3)S2(=O)=O)c1,1.4,-5.4,0.0,1.6,85.1*,-5.7
COCC(=O)NCc1ccc2c(c1)cc(C)n2C,3.4,1.6,20.0,1.8,-2.8,.
CCOC(=O)N1CCN(CCC(=O)c2ccc(Br)cc2)CC1,-2.5,-7.2,3.0,.,88.1*,7.7
COc1ccc2c(c1)/C(=N/N1C(=O)c3ccccc3C1=O)C(=O)N2,.,.,4.0,-2.4,.,.
Cc1ccc2sc(N(CCCN(C)C)C(=O)CCS(=O)(=O)c3ccccc3)nc2c1C,9.8,-2.2,0.0,1.0,83.9*,53.5
Cc1cccc(C)c1OCC(=O)NCC1CCCO1 (centres undefined),-1.2,-3.7,0.0,-0.9,-0.5,.
CC(C)C[C@H](NC(=O)C1CCN(C(=O)[C@H](Cc2ccccc2)NC(=O)OC(C)(C)C)CC1)C(=O)O,-11.2,-4.7,0.0,1.2,-5.1,.
O=C(COc1ccccc1)NC1CCSC1=O (centres undefined),-4.8,3.4,2.0,-6.1,-3.9,.
CCC1CCCCN1CCCNC(=O)c1ccc2c(c1)N(Cc1ccc(F)cc1)C(=O)c1ccccc1S2=O (centres undefined),22.8,-1.7,0.0,-0.9,61.1*,-14.5
COc1cc2c(cc1N/C=C(\C#N)c1nc(-c3ccccc3)cs1)oc1ccccc12,6.5,16.1,0.0,-1.6,0.3,.
Nc1ccc(C2=Nc3cccc4cccc(c34)N2)cc1,4.2,16.8,.,.,-5.2,.
O=C(Nc1ccc(-c2cn3ccccc3n2)cc1)c1cccs1,5.8,7.3,.,3.8,71.9*,48.2
O=C(NCCN1CCN(c2ccccc2)CC1)c1ccccc1F,0.8,3.2,0.0,-1.0,4.1,.
COc1cc(/C=C/C(=O)OCC(=O)NCCN2C(=O)CSC2=O)ccc1OCC#N,-5.0,0.8,0.0,-2.1,-3.6,.
Cc1ccc(-c2nnc(Nc3ccccc3)o2)cc1,0.5,1.1,2.0,-0.2,-1.3,.
CC1(C(=O)O)CCCN(C(=O)c2cccnc2Oc2ccccc2)C1 (centres undefined),.,-0.3,.,.,2.0,.
O=S1(=O)N[C@@H](Cc2ccccc2)COc2cccc(N3CCN(Cc4ccccc4F)CC3)c21,.,1.4,.,.,-3.8,.
Clc1ccc(OCCCNCc2ccccc2)c2ccccc12,14.9,14.0,0.0,13.8,99.4*,6.4
COc1c(/C=N/NC(=O)c2ccccc2O)c(CCN(C)C(C)=O)cc2c1OCO2,-4.2,-1.5,1.0,-2.0,-0.8,.
CCC(C)n1c(=O)c2sccc2n2c(CCCC(=O)N3CCC(C(N)=O)CC3)nnc12 (centres undefined),-4.6,-5.1,0.0,-2.4,-5.8,.
Cn1c(-c2c(N)n(CCc3ccccc3)c3nc4ccccc4nc23)nc2ccccc21,-13.4,10.4,4.0,2.1,4.0,.
COc1ccccc1Nc1c2ccccc2nc2ccccc12,4.3,-20.7,1.0,2.0,81.7*,38.3
CCCCN(CCO)c1ncnc2sc(-c3ccccc3)cc12,8.6,-8.2,0.0,4.3,91.8*,-10.4
SMILES,Beta2AR agonist,NadD inh,GRK2 inh,PP1 inh,Exocytosis inh,Granule exo CP1
Cc1cccc(N2C(=O)CC(Sc3nnc(C)s3)C2=O)c1 (centres undefined),-1.9,0.7,2.0,-2.8,67.4*,-1.2
Cc1nc(CC(=O)N/N=C/c2ccc(OCC(=O)O)cc2)cs1,3.4,2.1,0.0,-4.8,1.9,.
Cc1cc(C)n(-c2ccc(NC(=O)C3CCCCN3C(=O)c3ccc(C)s3)cc2)n1 (centres undefined),7.5,-3.0,0.0,0.1,-15.3,.
CCN(Cc1ccccc1)CC(O)COC(c1ccc(OC)cc1)c1ccc(OC)cc1 (centres undefined),0.8,-1.2,0.0,11.5,65.5*,-11.3
CCOC(=O)C1CCCN(S(=O)(=O)c2cnc(Cl)c(Br)c2)C1 (centres undefined),9.3,-8.3,0.0,1.9,-3.2,.
CC1CN(C(=S)NC(=O)c2ccc(Cl)cc2)CC(C)O1 (centres undefined),0.2,-3.7,2.0,-2.4,-24.9,.
COc1ccc(OC)c(NC2c3ncccc3C(=O)N2Cc2ccco2)c1 (centres undefined),-5.1,-0.6,0.0,1.4,-0.6,.
O=C(Nc1cccc(Cl)c1N1CCCC1)c1ccco1,-4.7,1.6,0.0,2.1,74.5*,-13.9
CN1CCc2cccc3c2[C@H]1Cc1ccc(O)c(O)c1-3,10.2,-2.9,0.0,1.5,83.6*,6.2
CC(NC(=S)Nc1ccc(F)cc1)c1ccccc1 (centres undefined),-5.3,2.8,0.0,-1.1,73.8*,-4.7
CCN=C1SC(C(=O)Nc2ccc(OC)cc2)CC(=O)N1CC (centres undefined),6.1,-1.3,3.0,-3.6,-0.9,.
O=C(O)c1ccc(Cl)c(S(=O)(=O)N(Cc2ccccc2)c2ccccc2)c1,5.5,-3.3,0.0,-1.9,62.6*,-13.3
CCCCOC(=O)CCN1C(=O)/C(=C2\SC(=S)N(CCC(=O)OCCCC)C2=O)SC1=S,17.3,3.5,13.0,-0.9,3.2,.
COc1ccccc1N(CC(=O)Nc1cc(S(=O)(=O)N(C)C)ccc1C)S(=O)(=O)c1cccs1,5.0,-6.1,0.0,.,9.8,.
C/C=C(\C)C(=O)NCCN1C2=NC[C@@H](C)N2C[C@@H]1Cc1ccc(OC)cc1,-8.5,-1.7,0.0,-2.6,11.1,.
O=C(COC(=O)Cc1ccc(Cl)cc1)NCc1ccc(Cl)cc1,.,0.9,.,.,0.8,.
Cc1ccc(C(=O)C2=C(O)C(=O)N(Cc3cccnc3)C2c2ccc(N(C)C)cc2)o1 (centres undefined),5.3,0.6,4.0,3.6,-5.6,.
Cc1ccc(C(C)C)c(OCCNCCc2ccccc2)c1,25.6,4.5,0.0,2.4,64.3*,-9.0
COc1ccc(N(CC(=O)NCCSCc2cccc(Cl)c2)S(C)(=O)=O)cc1Cl,8.1,-8.1,0.0,2.1,59.8*,-9.7
CC1CC(=O)c2cnc(N3CCOCC3)nc2C1 (centres undefined),7.4,-2.6,0.0,-2.2,100.3*,-4.1
N#Cc1c(NC(=O)c2ccc(Br)o2)n(-c2ccccc2)c2nc3ccccc3nc12,-16.4,8.0,0.0,9.3,72.3*,96.5*
COc1ccc(N(CC(=O)NCCSc2ccccn2)S(=O)(=O)c2ccccc2)c(OC)c1,7.4,-2.3,3.0,2.6,64.9*,101.4*
OCCC1CN(CCCc2ccccc2)CCN1CCc1ccccc1 (centres undefined),7.5,-2.7,0.0,2.9,61.2*,-3.8
Cc1cccc(Cn2nc(C(C)(C)C)cc2C(=O)Nc2ccc(F)cc2)c1,36.0,-5.4,5.0,5.2,55.7*,0.0
CC1CN(C(=O)c2ccc(N3CCCCC3)c([N+](=O)[O-])c2)CC(C)O1 (centres undefined),-6.2,-4.5,0.0,-5.1,3.0,.
COc1ccc(CN2CCc3c([nH]c4ccccc34)C2)c(OC)c1C,8.2,-3.0,13.0,1.4,55.7*,-11.7
